Inconclusive results are not listed. Where a call stands in place of a potency, no number is given. Active and inactive are the calls of the source. The call rests on the fitted dose curve; in most records, active means well fitted inhibition curve with a large enough effect in the repeat runs; inconclusive means weak or mixed curves; inactive means flat fitted curve, though single readings scatter.
Target: Voltage-gated inwardly rectifying potassium channel KCNH2 (Homo sapiens) (UniProt Q12809)
Test: Human Ether-a-go-go-Related Gene (hERG) channel small molecule antagonists: fluorescence cell-based qHTS assay (AID 1671200); further: nearly all actives have a fitted effect of over 50% in size
Conditions: hERG-U2OS cells, FluxOR thallium flux fluorescence; series mostly up to 76.8 µM
Description: National Center for Advancing Translational Sciences [NCATS]
U.S. Environmental Protection Agency [EPA]
National Institutes of Environmental Health Sciences [NIEHS]
National Toxicology Program [NTP]
U.S. Food and Drug Administration [FDA]
Mutations in the hERG channel cause Long QT (LQT) syndrome. LQT syndrome is a cardiac disorder which can cause ventricle arrhythmia and sudden death. Additionally, compounds which block the hERG channel can cause acquired LQT syndrome. Several FDA approved drugs have been removed from the market due to their hERG blocking activity. A cell-based hERG channel inhibition assay can be used to screen chemical compounds that inhibit hERG channel. This assay measures hERG channel activity using thallium ions as surrogate ions to measure potassium into the cells.
Tox21 Assay Protocol Summary:
hERG-U2OS cells were resuspended in culture medium and dispensed into 1536-well, black wall/clear-bottom plates at 1000cells/well/3uL using a Multidrop Combi dispenser (Thermo Fisher, Waltham, MA). After plates were incubated at 37 C overnight, 3 uL of Loading Buffer provided by FluxOR II Potassium Ion Channel Assay kit (Thermo, Carlsbad, CA) was added to each well. The assay plates were then incubated at room temperature in the dark for 1h. […] After the assay plates were incubated at room temperature for 10 min, 1 uL of Stimulus Buffer provided by FluxOR II Potassium Ion Channel Assay kit was added into each well and fluorescence intensity (480nm excitation/540nm emission) was continuously measured for 2 min at 1 second intervals using a Functional Drug Screening System (FDSS) 7000EX kinetic plate reader (Hamamatsu, Japan).
Potency means the concentration at half of the fitted maximal effect.

Voltage-gated inwardly rectifying potassium channel KCNH2 (Homo sapiens), sequence (Q12809 whole entry, looked up): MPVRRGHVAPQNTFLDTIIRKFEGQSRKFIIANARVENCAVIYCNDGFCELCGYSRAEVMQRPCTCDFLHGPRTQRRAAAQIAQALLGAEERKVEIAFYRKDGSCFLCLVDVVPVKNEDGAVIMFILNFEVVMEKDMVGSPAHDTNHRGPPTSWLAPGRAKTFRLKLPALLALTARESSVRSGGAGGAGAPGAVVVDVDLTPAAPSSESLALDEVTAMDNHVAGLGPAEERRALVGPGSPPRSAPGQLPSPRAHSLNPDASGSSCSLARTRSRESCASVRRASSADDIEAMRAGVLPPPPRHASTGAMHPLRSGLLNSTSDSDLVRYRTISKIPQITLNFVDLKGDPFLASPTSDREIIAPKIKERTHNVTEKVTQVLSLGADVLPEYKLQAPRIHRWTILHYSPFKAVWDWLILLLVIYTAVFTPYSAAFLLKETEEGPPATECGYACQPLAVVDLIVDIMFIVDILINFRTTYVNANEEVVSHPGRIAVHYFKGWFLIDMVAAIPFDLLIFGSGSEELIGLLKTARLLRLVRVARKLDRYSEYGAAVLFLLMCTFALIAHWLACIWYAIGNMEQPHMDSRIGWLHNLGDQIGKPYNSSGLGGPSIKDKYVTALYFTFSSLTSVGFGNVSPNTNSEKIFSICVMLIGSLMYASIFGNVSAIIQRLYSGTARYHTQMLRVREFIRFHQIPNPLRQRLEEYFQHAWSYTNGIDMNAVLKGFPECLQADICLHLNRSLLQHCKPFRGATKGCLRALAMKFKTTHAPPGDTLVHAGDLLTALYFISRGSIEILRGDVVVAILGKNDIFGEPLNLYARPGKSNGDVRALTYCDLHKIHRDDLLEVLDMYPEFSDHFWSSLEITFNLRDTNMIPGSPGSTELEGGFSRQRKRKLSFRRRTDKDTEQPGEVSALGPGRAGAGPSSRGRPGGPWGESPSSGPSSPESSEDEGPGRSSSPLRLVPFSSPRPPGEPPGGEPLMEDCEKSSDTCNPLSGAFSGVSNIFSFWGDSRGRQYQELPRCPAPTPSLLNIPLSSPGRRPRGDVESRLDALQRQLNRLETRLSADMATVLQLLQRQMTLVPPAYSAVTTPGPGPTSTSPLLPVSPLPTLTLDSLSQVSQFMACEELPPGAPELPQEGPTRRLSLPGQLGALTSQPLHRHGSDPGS

Structure (SMILES)	Potency	activity change, negative = inhibition
CN(C[C@@H](CC[N+]12CCC(C3CCCCC3)(CC1)CC2)c1ccc(Cl)c(Cl)c1)C(=O)c1cc(C(F)(F)F)cc(C(F)(F)F)c1	inactive	–
CCc1cccc(CC)c1	inactive	–
O=[N+]([O-])c1ccc(O)c2ncccc12	inactive	–
O=C(Nc1ccc([N+](=O)[O-])cc1)Nc1ccc([N+](=O)[O-])cc1 (tested in a mixture with another compound)	inactive	–
C/C(=N\[Si](C)(C)C)O[Si](C)(C)C	inactive	–
C=C1C(CCl)(CCl)C2(Cl)C(Cl)C(Cl)C1(Cl)C2(Cl)Cl (stereo not given)	43.1 µM (active)	–
Oc1ccc(Cl)cc1C1CCCC1	inactive	–
CC(=O)[C@]1(O)Cc2c(O)c3c(c(O)c2[C@@H](O[C@H]2C[C@H](N)[C@H](O)[C@H](C)O2)C1)C(=O)c1ccccc1C3=O	inactive	–
O=C(O)C[C@H](O)C[C@H](O)/C=C/c1c(C2CC2)nc2ccccc2c1-c1ccc(F)cc1	–	2.63% [at 15.8 µM] (inactive)
NCc1ccco1	inactive	–
N#Cc1nc(Cl)c(Cl)c(Cl)c1Cl	inactive	–
CC/C=C(\C)C=O	inactive	–
Nc1ccc(Cl)c([N+](=O)[O-])c1	inactive	–
CCC(C)(C)c1ccc(CC(C)CN2C[C@@H](C)O[C@@H](C)C2)cc1 (stereo not given in full)	9.52 µM (active)	–
c1ccc(-c2nc3ccccc3[nH]2)cc1	inactive	–
Cc1cccc2c1ccc1ccccc12	inactive	–
c1ccc2occc2c1	inactive	–
CC(=O)CC(N)=O	inactive	–
C=Cc1ccncc1	inactive	–
CCOc1nc(F)cc2nc(S(=O)(=O)Nc3c(Cl)cccc3C(=O)OC)nn12	inactive	–

Structure (SMILES)	Potency	activity change, negative = inhibition
O=C(Cl)c1ccc(Cl)cc1Cl	inactive	–
COc1c(Br)cc(Br)c(C)c1Br	inactive	–
CN[C@H]1CC[C@@H](c2ccc(Cl)c(Cl)c2)c2ccc(S(N)(=O)=O)cc21	9.77 µM (active)	–
CC(CC(C)(C)C)CC(C)(C)CC(C)(C)C (stereo not given)	inactive	–
c1ccc2cc3c4ccccc4c4ccccc4c3cc2c1	inactive	–
COc1cc([C@@H]2c3cc4c(cc3[C@@H](O[C@@H]3O[C@@H]5CO[C@@H](C)O[C@H]5[C@H](O)[C@H]3O)[C@H]3COC(=O)[C@H]23)OCO4)cc(OC)c1O	inactive	–
CCCCNc1ccc(NCCCC)c2c1C(=O)c1ccccc1C2=O	–	-6.35% [at 15.8 µM] (inactive)
Clc1nc(C(Cl)(Cl)Cl)c(Cl)c(Cl)c1Cl	49 µM (active)	–
CC1=CC[C@@H](C(C)(C)O)CC1	inactive	–
CCN(CCC#N)c1ccc(N=Nc2ccc([N+](=O)[O-])cc2)cc1	inactive	–
Cc1ccc(C2OC[C@@H]3OC(c4ccc(C)cc4)O[C@H]([C@H](O)CO)[C@@H]3O2)cc1 (stereo not given in full)	inactive	–
O=C(CCCCCCCCc1cccnc1)N1CCC(C=C(c2ccccc2)c2ccccc2)CC1	6.92 µM (active)	–
CCOC(=O)C1=NN(c2ccc(Cl)cc2Cl)C(C)(C(=O)OCC)C1 (stereo not given)	43.6 µM (active)	–
CCOC(=O)OC(=O)OCC	inactive	–
Cn1ccnc1	inactive	–
SC1CCCCC1	inactive	–
CCOc1ccc([N+](=O)[O-])cc1	inactive	–
CCOC=C(C(=O)OCC)C(=O)OCC	inactive	–
CCCCCCCCCCCCCCCCC(C(=O)O)C(O)(CC(=O)O)C(=O)O (stereo not given)	inactive	–
CCC(O)CO (stereo not given)	inactive	–
